This is an account of results in PubChem BioAssay AID652257 (The Scripps Research Institute Molecular Screening Center, 2013).

Several values for one entry are separate records, joined by “and”; a condition that tells them apart may be missing. Equal values may be shown once. Hit rate of the full screen: of about 370,000 compounds, about 4,800 (1.3%) were called active.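 The calls were made as follows: active = inhibition above about 21% made by adding two undisclosed values (limit read from the data); inactive = the rest.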 For the sample, actives were picked, then their nearest neighbours and some compounds at random. The source holds several records for some structures; these can differ, active in one and inactive in another.

As a reminder, the inhibition is the relative decrease from the control value, in per cent.

Sequence of Protein arginine N-methyltransferase 1 (Homo sapiens) (Q99873 whole entry, looked up): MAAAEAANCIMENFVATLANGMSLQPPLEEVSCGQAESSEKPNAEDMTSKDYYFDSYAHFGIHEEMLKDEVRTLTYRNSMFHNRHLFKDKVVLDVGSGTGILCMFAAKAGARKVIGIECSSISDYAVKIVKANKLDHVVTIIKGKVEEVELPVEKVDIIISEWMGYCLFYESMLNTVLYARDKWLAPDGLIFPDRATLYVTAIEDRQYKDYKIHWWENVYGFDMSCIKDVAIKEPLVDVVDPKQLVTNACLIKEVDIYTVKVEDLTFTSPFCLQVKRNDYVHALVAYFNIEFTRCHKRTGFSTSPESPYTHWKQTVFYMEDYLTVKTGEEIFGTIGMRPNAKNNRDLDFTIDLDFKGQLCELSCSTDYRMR

The test addresses Protein arginine N-methyltransferase 1 (Homo sapiens) (UniProt Q99873). As to the kind of experiment: PRMT1 methyltransferase inhibitors, primary screen, biochemical, fluorescence polarization (AID 652257). Particulars: recombinant PRMT1, activity-based probe fluorescence polarization; at 2.79 µM; stronger effect = higher value. For orientation: Fluorescence polarisation rises when a labelled molecule tumbles more slowly, as on binding a larger partner.
As for `COc1ccc(CN2C(=O)N3Cc4cc(OC)ccc4C3CS2(=O)=O)cc1` (configuration not stated), the inhibition is 3.9% (inactive).
With `COC[C@@H]1CCCN1c1ccc2c(c1)O[C@H](C)CCN(C1CC1)S2(=O)=O`, the inhibition was -6.48% (inactive).
As for `CN(C)C(=O)N=NC(=O)N(C)C`, the figure is 27.4% (active); as for `COCCNC(=O)Nc1ccc2nc(-c3ccco3)c(-c3ccco3)nc2c1`, 88.9% (active).
To `CO/N=C(\C(=O)N[C@@H]1C(=O)N2C(C(=O)O)=C(COC(C)=O)CS[C@H]12)c1csc(N)n1` (stereo in doubt) belongs 16% (inactive) and 23.3% (active) and 25.5% (active); to `O=C1Nc2ccccc2C1=NN=Cc1ccco1`, -4.47% (inactive); to `COc1ccc(-n2c(SCC(=O)Nc3ccc4cn[nH]c4c3)nnc2-c2cccnc2)cc1`, -1.98% (inactive).
Turning to `CCOC(=O)C1(Cc2cccc(OC)c2)CCCN(C(=O)CCSC)C1` (configuration not stated), the inhibition was 2.68% (inactive).
As for `Cc1cc(C)n(-c2nc(O)cc(=O)[nH]2)n1`, the figure is -0.2% (inactive); as for `CCCC(NC(=O)c1ccccc1)c1nc2ccccc2n1Cc1ccc(C(=O)OC)o1` (configuration not stated), -1.43% (inactive).
`COC(=O)[C@]12C[C@H](CC(=O)NCC34CC5CC(CC(C5)C3)C4)C(=O)N(Cc3ccc(Cl)cc3Cl)C1=C[C@H](COCc1ccccc1)O[C@@H]2C`: the inhibition is 2.58% (inactive).
As for `O=C(c1ccccc1)c1ccc(-c2ccccc2C(=O)NC2CCCCN(Cc3ccc(Cl)cc3)C2=O)cc1` (configuration not stated), the inhibition is -3.72% (inactive).
As for `O=[N+]([O-])/C=C/c1ccc2c(ccn2Cc2ccccc2)c1`, the figure is 24.4% (active); as for `CCCC(=O)NC(Nc1ccccc1OC)C(Cl)(Cl)Cl` (configuration not stated), 1.36% (inactive).
With `CN1CC(=O)N=C1N`, the inhibition is -1.28% (inactive) and 0.16% (inactive).
For `Clc1ccc(C2=CSC3=Nc4cccc5cccc(c45)N23)cc1`, the inhibition was 22.6% (active).
To `O=C(CSc1nc2c(c(=O)[nH]1)CCCC2)N1CCCCC1` belongs -3.61% (inactive); to `COc1ccc2c(c1)N(C)/C(=C1/SC(=S)N(NC(C)=O)C1=O)S2`, -3.82% (inactive); to `COc1ccc(CCNC(=O)CSc2nc3c([nH]2)c(=O)n(C)c(=O)n3C)cc1`, 1.93% (inactive).
As for `Cc1ccc(C)c(NC(=O)CCS(=O)(=O)c2ccccc2)c1`, the figure is 10% (inactive); as for `COCC(C)NC(=O)CSc1nc2nn(-c3ccccc3)c(=O)c-2c2n1CCCCC2` (configuration not stated), 5.41% (inactive).
As for `Cc1ccc(/C=C/C(=O)Nc2ccc([N+](=O)[O-])c(NC(=O)/C=C/c3ccc(C)o3)c2)o1`, the figure is 41.1% (active); as for `C[C@@H]1COc2cccc(N3CCCC3)c2S(=O)(=O)N1C`, 10.8% (inactive).
Turning to `COc1ccccc1-c1nnc(NC(=O)c2ccc3ncsc3c2)o1`, the inhibition is 9.47% (inactive).
As for `COC(=O)c1cccc(Cn2ccc3ccc(-c4ccc5ccn(C(=O)C6CCCCC6)c5c4)cc32)c1`, the figure is 3.39% (inactive); as for `CN(C)C(CNC(=O)c1cccc(S(=O)(=O)N2CCc3ccccc3C2)c1)c1ccccc1` (configuration not stated), 2.65% (inactive); as for `COc1ccc(CCN2CNc3c(c(=O)n(C)c(=O)n3C)C2)cc1OC`, 5.09% (inactive).
Turning to `O=C(NCCc1ccc(Cl)cc1Cl)c1cc([N+](=O)[O-])c[nH]c1=O`, the inhibition was -1.63% (inactive).
With `CC1(C(=O)NCc2ccc3c(c2)OCO3)CCN1C(=O)Cc1cccs1` (configuration not stated), the inhibition is 0.09% (inactive).
To `Cc1cccc(-n2c(N)c(C(=O)N3CCN(C)CC3)sc2=S)c1` belongs 78.2% (active); to `C[C@H](C(=O)N(C)c1ccccc1)[C@@H](O)c1ccc(Cl)cc1`, -4.72% (inactive).
As for `CCCn1c(N)c(C(=O)CSc2nnc(-c3cccnc3)n2-c2ccc(C)cc2C)c(=O)[nH]c1=O`, the figure is -1.38% (inactive).
As for `CC1CCN(C(=O)CSc2nnc(-c3ccco3)n2N)CC1`, the figure is -3.61% (inactive); as for `COc1ccc(C2CC(=O)n3c(nc4ccccc43)S2)cc1OC` (configuration not stated), 0.28% (inactive); as for `O=C(Nc1ccccc1C(=O)N1CCCCC1)c1ccco1`, -7.4% (inactive).
Take `COc1ccc(OCC(=O)OCCN(C)C)cc1`: the inhibition is -3.78% (inactive).
As for `C=CCn1c(=S)[nH]c2scc(-c3ccco3)c2c1=O`, the figure is 38.1% (active).
To `CCC(=O)N1c2ccc(S(=O)(=O)NCc3ccco3)cc2CC1C` (configuration not stated) belongs 4.05% (inactive); to `N#Cc1ccc(OC[C@@H](O)CN2CCC(C(O)(c3ccccc3)c3ccccc3)CC2)c(F)c1`, -0.03% (inactive).
Take `CC1CN(/C=C/C(=O)C(F)(F)F)CC(C)O1` (configuration not stated): the inhibition is -0.81% (inactive).
As for `COc1ccc(C(=O)OCCN(C)C2CN(Cc3cn(Cc4cccc(C)c4)nn3)S(=O)(=O)C2)cc1OC` (configuration not stated), the inhibition is -3.17% (inactive).
To `CCCC(O)(c1ccccc1)C(c1ccccc1)c1ccccn1` (configuration not stated) belongs 3.01% (inactive); to `O=C(Nc1nc(-c2ccco2)c(-c2ccco2)s1)c1ccco1`, 51.8% (active); to `O=C1c2ccccc2C(=O)N1CCC(c1ccccc1)c1ccco1` (configuration not stated), 8.33% (inactive).
As for `CC(=O)Nc1ccc(OC[C@@H](O)CN2CCC(C(O)(c3ccccc3)c3ccccc3)CC2)cc1`, the figure is -3.02% (inactive); as for `CCOC(=O)C1(Cc2ccc(Cl)cc2)CCN(C(=O)C2=NNC(=O)CC2)CC1`, 3.16% (inactive); as for `COc1ccc(-n2c(SCC(=O)NC3CCCC3)nnc2-c2ccncc2)cc1`, 4.19% (inactive).
As for `COC(=O)C1(CCSC)NC(c2ccc(OC)cc2OC)C2C(=O)N(c3cccc(C(C)=O)c3)C(=O)C21` (configuration not stated), the figure is -3.15% (inactive).
Regarding `O=C(CCN1CCc2ccccc2C(O)(c2ccccc2)C1)c1ccc2c(c1)OCCO2` (configuration not stated), the inhibition was 51.5% (active).
To `COC(=O)[C@@]12C[C@@H](CC(=O)NCCCCc3ccccc3)C(=O)N(CCc3ccc(OC)c(OC)c3)C1=CCC(C)(C)C2` belongs 3.69% (inactive); to `Cc1c(NS(=O)(=O)c2cccc(C(=O)Nc3ccc(SC(F)F)cc3)c2)c(=O)n(-c2ccccc2)n1C`, 21.1% (active); to `COc1ccc(C(=O)Nc2c(N)nc(SCC(=O)Nc3ccc(C(C)=O)cc3)[nH]c2=O)cc1`, 0.6% (inactive).
As for `O=C(O)C(CCc1ccccn1)c1ccccc1` (configuration not stated), the figure is 0.25% (inactive); as for `CN(Cc1ccc(F)cc1)C(=O)COc1ccc2ccccc2c1`, 6.77% (inactive).
To `COc1ccc(C)cc1NC(=O)CSc1nc(SC)ns1` belongs 16% (inactive).
As to `CCOc1ccc(C(=O)CCC(=O)Nc2ccncc2)cc1`, the inhibition was -2.2% (inactive).
To `NS(=O)(=O)c1ccc(NC(=O)COC(=O)c2c3c(nc4ccccc24)/C(=C\c2ccc4c(c2)OCO4)CCC3)cc1` belongs 139% (active); to `CC(C)CNS(=O)(=O)CC1NCCc2ccccc21` (configuration not stated), 4.3% (inactive).
As for `N#C/C(=C\c1ccccc1)c1n[nH]c(Cn2cncn2)n1`, the figure is -3.96% (inactive); as for `CN(C(=O)c1cccc(NC(=O)Cc2cccc([N+](=O)[O-])c2)c1)C1CCCCC1`, -0.61% (inactive); as for `Cc1cc(C(=O)NN=C/C=C/c2ccco2)n[nH]1`, 39.4% (active).
As for `CC1CCN(C(=O)C2CCN(S(=O)(=O)N3CCC4(CC3)OCCO4)CC2)CC1`, the figure is -2.98% (inactive); as for `CCn1c(=O)n2n(c1=O)[C@@]1(C=C3CCCC[C@H]32)N=C(NC(=O)c2ccccc2)N(Cc2ccccc2)[C@H]1Cc1ccccc1`, -0.64% (inactive).
For the molecule `Cc1cc2c(c(=O)n1Cc1ccco1)C(c1ccccc1)C(C#N)=C(N)O2` (configuration not stated), the inhibition was 36.6% (active).
As for `COCCN1C(=O)C(=O)/C(=C(/O)c2ccc(S(=O)(=O)N3CCOCC3)cc2)C1c1ccc(OC)c(OC)c1` (configuration not stated), the figure is 4.25% (inactive); as for `COc1ccccc1-n1ccnc(SCC(=O)NC2CCCCC2)c1=O`, 1.07% (inactive); as for `O=C(CCl)NC1CCCCN(Cc2cccc(C(F)(F)F)c2)C1=O` (configuration not stated), 3.41% (inactive).
For `CC(CCN1CCC(C(O)(c2ccccc2)c2ccccc2)CC1)Oc1ccc(C(F)(F)F)cc1` (configuration not stated), the inhibition was 0.57% (inactive).
For the molecule `O=C(C[C@H]1C[C@H](C(=O)N2CCOCC2)[C@@]2(CCC3CCCC3)c3[nH]c4ccc(Cl)cc4c3CCN2C1=O)NCc1ccco1`, the inhibition is -5.92% (inactive).
As for `COC(=O)/C=C\C(=O)Nc1cccc([N+](=O)[O-])c1`, the figure is 91.7% (active); as for `Cc1cccc(OCCCC(=O)Nc2ccc(S(=O)(=O)N3CCCC3)cc2)c1`, 0.23% (inactive); as for `O=C(O)c1[nH]c2ccccc2c1C(c1cccc(O)c1)c1c(C(=O)O)[nH]c2ccccc12`, -1.91% (inactive).
As for `COC(=O)c1ccc(SCc2ccccc2)nc1`, the figure is 1.13% (inactive).
As for `Cc1nc2sc(C(c3ccco3)N3CCOCC3)c(O)n2n1` (configuration not stated), the figure is 49.8% (active); as for `O=C(NCC1COc2ccccc2O1)c1ccc(NC(=O)c2cc(F)ccc2F)cc1` (configuration not stated), 4.4% (inactive).
For `O=C(/C=C/c1ccc([N+](=O)[O-])o1)NNC(=O)c1ccc(F)cc1`, the inhibition is 5.67% (inactive).
As for `CCOc1ccc2[nH]c(=O)c(CN(Cc3nnnn3CCc3ccccc3)CC3CCCO3)cc2c1` (configuration not stated), the figure is -1.4% (inactive); as for `CCN(CC)C(=O)c1sc2nc(-c3ccccc3)ccc2c1N`, 23.1% (active); as for `COC(=O)[C@H](C(C)C)N(CCCc1cn(Cc2ccccc2)nn1)S(=O)(=O)c1ccc(F)cc1Br`, 1.25% (inactive).
To `Cc1cccc(N2CCN(C(=O)c3cc4c(=O)[nH]c5ccccc5c4n3C)CC2)c1C` belongs -1.76% (inactive).
As for `CCCCCCN1CCS(=O)(=O)N(Cc2ccc(C(F)(F)F)cc2)C(C(=O)OC)C1` (configuration not stated), the figure is 0.07% (inactive); as for `O=C(CSc1nnc(COc2ccccc2)n1Cc1ccco1)c1ccc2ccccc2c1`, 4.78% (inactive); as for `O=C(c1ccc(S(=O)(=O)NCc2ccco2)cc1)N1CCN(c2ccccc2)CC1`, -5.34% (inactive).
Regarding `CC(C)N1CCCCC(NC(=O)C(C)(C)C)C1=O` (configuration not stated), the inhibition was -1.77% (inactive).
As for `O=C(OCC#CCSc1nnc(-c2ccco2)o1)c1ccc(F)cc1`, the inhibition was -2.56% (inactive).
Turning to `CCOC(=O)CSc1nnc(CNc2ccc(F)cc2)o1`, the inhibition is -0.98% (inactive).
As for `CC(C)(C)NC(=O)CSC(=Nc1ccccc1F)NC#N`, the figure is 8.54% (inactive).
